# Inconclusive results are not listed. Active and inactive are the calls of the source. Unless noted, the rule behind the calls is not given here. Numbered stars: 1 amine (or outer) side, 2 acyl side, 3 side chain; on linkers, the order of the positions; unused ones are H or OH. Bridge positions count the residues as written; N and C are the ends. Square brackets hold non-standard residues; d marks the D form. Peptide text beside a SMILES is read from it. I, II: the chains in the order shown. Actinocin(9to1) = Cc1c2oc3c(C)ccc(C(=O)[*:1])c3nc-2c(C(=O)[*:2])c(N)c1=O; NMeV = CN[CH](C(=O)O)C(C)C; Sar = CNCC(=O)O
# Key:
# [1] = circadian clock period modulators, cell-based, LOPAC library, luminescence reporter (AID 2774); details: circadian reporter cells, at 7 µM, actives lie on both sides;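 note: values are relative to mean of DMSO wells on each plate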
# [2] = tested on: Hepatitis C virus NS3 helicase; test: HCV NS3 helicase inhibitors, primary screen, biochemical, fluorescence polarization, LOPAC1280 library (AID 687035; in the data active = inhibition above about 37%); details: Purified HCV NS3 helicase, Cy5-dT15 ssDNA binding fluorescence polarization; stronger effect = higher value; concentration not given here
# [3] = Cy5 fluorescence quenching or enhancement artefacts, artefact control for HCV NS3 helicase inhibitor project, biochemical, LOPAC1280 (AID 687037); details: Cy5-DNA-NS3h complex fluorescence interference counterscreen
# [4] = phospholipid biosynthesis inhibitors in animal cells, primary screen, cell-based, LOPAC library, screen 4 (AID 1347384); details: phospholipid biosynthesis inhibition screen, at 10 µM
# [5] = tested on: Aerobactin synthetase IucA (Klebsiella pneumoniae); test: IucA aerobactin synthetase inhibitors, biochemical, Tocris library, absorbance (AID 1345561); details: purified IucA enzyme assay, absorbance (OD) read-out; stronger effect = lower value;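 tested at 8 µM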;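 note: 100% = enzyme without compound and 0% = no enzyme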
# [6] = target: NAD(+) hydrolase SARM1 (Homo sapiens) (UniProt Q6SZW1); test: SARM1 TIR NADase inhibitors, cell lysate, NAD-Glo luminescence (AID 1508614;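 active = compound whose remaining NAD level is above about 45 nM, limit read from the data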;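 note: higher remaining NAD means stronger inhibition of SARM1 NADase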); details: SAM-TIR HEK293T lysate NADase, at 1 µM, stronger effect = higher value
# [7] = hESC survival regulators, cell-based (AID 493140); details: human embryonic stem cell survival screen; stronger effect = higher value;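 note: cells exposed to compounds for four days before counting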
# [8] = growth inhibition of DIPG glioma cells, dose response, cell-based, SU-DIPG-XVII, MIPE5.0, CellTiter-Glo, qHTS (AID 1347060; cut-off not given, nearly all actives have AC50 up to about 26 µM;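 note: cells exposed to compound for 48 hours before viability readout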); details: SU-DIPG-XVII viability, CellTiter-Glo ATP luminescence
# [9] = growth inhibition of DIPG glioma cells, dose response, cell-based, JHH-DIPG-1, MIPE4.0, CellTiter-Glo, qHTS (AID 1347062; cut-off not given, nearly all actives have AC50 up to about 27 µM); details: JHH-DIPG-1 viability, CellTiter-Glo ATP luminescence
# [10] = SU-DIPG-XXV glioma cell viability, MIPE5.0 library, qHTS (AID 1347068; cut-off not given, nearly all actives have IC50 up to about 30 µM;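 note: cells exposed to compound for 48 hours before viability readout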)
# [11] = LFS_MB_P medulloblastoma growth inhibition, cell-based, chromothripsis tumors, cisplatin or BGB combos (AID 1671449; in the data active = inhibition above about 80%;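 note: cells exposed for 96 hours; 0% = vehicle DMSO and 100% = killing by high DMSO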); details: LFS_MB_P medulloblastoma cells
# [12] = HDN33 neuroblastoma growth inhibition, cell-based, chromothripsis tumors, cisplatin or BGB combos (AID 1671450; in the data active = inhibition above about 80%;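 note: cells exposed to compound for four days; 0% = vehicle DMSO and 100% = cell killing by high DMSO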); details: HDN33 neuroblastoma cells, stronger effect = higher value
# [13] = ICB984 medulloblastoma cell growth inhibition, synergistic combos for chromothripsis tumors, cisplatin or BGB combos (AID 1671451); details: ICB984 medulloblastoma cells, drug combinations, stronger effect = higher value;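 note: cells exposed for 96 hours before readout; 0% = vehicle DMSO and 100% = killing by high DMSO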
# [14] = LFS_MB_1R medulloblastoma cell growth inhibition, synergistic combos for chromothripsis tumors, cisplatin or BGB combos (AID 1671452; in the data active = inhibition above about 80%;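 note: cells exposed for 96 hours before readout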); details: LFS_MB_1R medulloblastoma cells, stronger effect = higher value
# [15] = HTB85 osteosarcoma cell growth inhibition, synergistic combos for chromothripsis tumors, BGB or cisplatin IC20 combos (AID 1671453; in the data active = inhibition above about 80%;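 note: cells exposed for 96 hours before readout; 0% = vehicle DMSO and 100% = high DMSO killing control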); details: HTB85 osteosarcoma cells, drug combinations, stronger effect = higher value
# [16] = MDA-MB-436 breast carcinoma cell growth inhibition, synergistic combos for chromothripsis tumors, BGB or cisplatin combos (AID 1671458); details: MDA-MB-436 breast carcinoma growth inhibition, drug combinations, stronger effect = higher value;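 note: cells exposed for 96 hours; 0% = vehicle DMSO and 100% = killing by high DMSO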
# [17] = growth inhibition of BT084 medulloblastoma cells, cell-based, ICGC_MB145, cisplatin and BGB IC40 combos (AID 1671461; in the data active = inhibition above about 80%;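 note: cells exposed to drugs for 96 hours; 0% = vehicle DMSO and 100% = high DMSO full killing control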); details: drug combinations, stronger effect = higher value
# [18] = growth inhibition of RCMB18 medulloblastoma cells, cell-based, cisplatin and BGB IC40 combos (AID 1671462; in the data active = inhibition above about 80%;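 note: cells exposed to compound for four days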); details: stronger effect = higher value
# [19] = growth inhibition of CRL1545 osteosarcoma cells, cell-based, cisplatin and BGB IC20 combos (AID 1671464; in the data active = inhibition above about 80%;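 note: cells exposed to compound for 96 hours before readout; 0% = vehicle DMSO and 100% = high DMSO killing control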); details: stronger effect = higher value
# [20] = measured here: combination with BGB IC40, at 0.05 µM
# [21] = measured here: with BGB IC20 combination, at 0.5 µM
# [22] = measured here: with cisplatin IC20 combination, at 0.5 µM
# [23] = measured here: combination with cisplatin, at 0.5 µM
# Sequence of NAD(+) hydrolase SARM1 (Homo sapiens) (Q6SZW1 whole entry, looked up): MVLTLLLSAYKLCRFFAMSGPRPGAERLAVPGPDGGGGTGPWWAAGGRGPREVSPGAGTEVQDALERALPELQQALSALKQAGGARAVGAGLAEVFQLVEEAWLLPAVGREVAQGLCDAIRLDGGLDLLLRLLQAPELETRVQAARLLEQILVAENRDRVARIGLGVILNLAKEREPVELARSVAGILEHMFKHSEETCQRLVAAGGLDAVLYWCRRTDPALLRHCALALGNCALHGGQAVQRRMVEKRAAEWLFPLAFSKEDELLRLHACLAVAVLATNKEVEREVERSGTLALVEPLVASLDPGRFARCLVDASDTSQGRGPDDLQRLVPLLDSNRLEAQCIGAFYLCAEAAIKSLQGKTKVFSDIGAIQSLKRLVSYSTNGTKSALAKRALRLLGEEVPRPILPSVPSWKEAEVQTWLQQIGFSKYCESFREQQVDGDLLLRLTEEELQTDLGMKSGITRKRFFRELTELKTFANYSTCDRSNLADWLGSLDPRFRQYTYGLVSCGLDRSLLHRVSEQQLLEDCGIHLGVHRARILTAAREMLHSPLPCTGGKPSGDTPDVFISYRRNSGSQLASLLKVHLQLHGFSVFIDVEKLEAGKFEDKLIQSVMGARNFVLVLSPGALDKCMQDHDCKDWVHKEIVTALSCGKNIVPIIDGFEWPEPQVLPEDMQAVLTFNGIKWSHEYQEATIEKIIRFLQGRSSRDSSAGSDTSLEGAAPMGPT
smiles,measurement,setting,value
O=c1[nH]c2ccccc2c2ccccc12,period change,[1],0.13 h (inactive)
same,inhibition,[2],-3% (inactive)
same,fluorescence ratio (interference),[3],1 (inactive)
same,outcome,[4],inactive
C=C1/C(=C\C=C2/CCC[C@]3(C)[C@@H]([C@H](C)/C=C/[C@@H](O)C4CC4)CC[C@@H]23)C[C@@H](O)C[C@@H]1O,remaining activity,[5],98% (inactive)
CCN(CC)C(=O)[C@]1(c2ccccc2)C[C@@H]1CN,remaining NAD,[6],10 nM (inactive)
CC(C(O)c1ccc(O)cc1)N1CCC(Cc2ccccc2)CC1 (configuration not stated),period change,[1],0.3 h (inactive)
same,survival,[7],3.25 (inactive)
same,inhibition,[2],-4% (inactive)
same,fluorescence ratio (interference),[3],0.9 (inactive)
same,outcome,[4],inactive
O=C(OC1C[C@@H]2CC3C[C@H](C1)N2CC3=O)c1c[nH]c2ccccc12 (some centres not stated),outcome,[4],inactive
"Cc1c2oc3c(C)ccc(C(=O)NC4C(=O)NC(C(C)C)C(=O)N5CCCC5C(=O)N(C)CC(=O)N(C)C(C(C)C)C(=O)OC4C)c3nc-2c(C(=O)NC2C(=O)NC(C(C)C)C(=O)N3CCCC3C(=O)N(C)CC(=O)N(C)C(C(C)C)C(=O)OC2C)c(N)c1=O (configuration not stated) (I: TVP[Sar][NMeV] / II: TVP[Sar][NMeV]; ester I:1-I:C, II:1-II:C; linker I:N-II:N via Actinocin(9to1); configuration not given here)",AC50,[8],4.07 nM (active)
same,outcome,[9],inactive
same,IC50,[10],72.3 nM (active)
CN(C)[C@@H]1C(=O)C(C(=O)NCN2CCCC2)=C(O)[C@@]2(O)C(=O)C3=C(O)c4c(O)cccc4[C@@](C)(O)C3CC12 (some centres not stated),survival,[7],2.5 (inactive)
CO[C@H]1/C=C/O[C@@]2(C)Oc3c(C)c(O)c4c(O)c(c5c(c4c3C2=O)NC2(CCN(CC(C)C)CC2)N=5)=NC(=O)/C(C)=C\C=C\[C@H](C)[C@H](O)[C@@H](C)[C@@H](O)[C@@H](C)[C@H](OC(C)=O)[C@@H]1C,survival,[7],5.5 (inactive)
CO[C@H]1/C=C/O[C@@]2(C)Oc3c(C)c(O)c4c(O)c(c(C=NN5CCN(C)CC5)c(O)c4c3C2=O)NC(=O)/C(C)=C\C=C\[C@H](C)[C@H](O)[C@@H](C)[C@@H](O)[C@@H](C)[C@H](OC(C)=O)[C@@H]1C,inhibition,"[11]; at 0.5 µM, stronger effect = higher value",-11% (inactive)
same,inhibition,"[11]; measured here: combination with BGB IC20, at 0.005 µM",-12.4%
same,inhibition,"[11]; measured here: combination with BGB IC40, at 0.005 µM",-11.3%
same,inhibition,[11]; [20],7.63%
same,inhibition,"[11]; measured here: combination with cisplatin, at 0.5 µM, stronger effect = higher value",-13.1%
same,inhibition,"[11]; measured here: combination with cisplatin, at 5 µM, stronger effect = higher value",25%
same,inhibition,"[12]; BGB combo, at 5 µM",2%
same,inhibition,[12]; at 0.5 µM,2.94% (inactive)
same,inhibition,"[12]; cisplatin combo, at 5 µM",-6.32%
same,inhibition,[12]; [21],7.7%
same,inhibition,[12]; [22],10.2%
same,inhibition,"[12]; single agent, at 5 µM",0.074%
same,inhibition,"[13]; BGB IC20 combo, at 0.005 µM",6.74%
same,inhibition,"[13]; BGB IC40 combo, at 0.005 µM",-7.18%
same,inhibition,"[13]; BGB IC40 combo, at 0.05 µM",33.5%
same,inhibition,[13]; at 0.5 µM,-10.8% (inactive)
same,inhibition,"[13]; cisplatin combo, at 0.05 µM",33.5%
same,inhibition,"[13]; cisplatin combo, at 0.5 µM",-9.79%
same,inhibition,"[13]; cisplatin combo, at 5 µM",-23.1%
same,inhibition,"[13]; measured here: 5 uM single agent, at 5 µM",-0.291%
same,inhibition,[14]; at 0.5 µM,-13.7% (inactive)
same,inhibition,[14]; [20],-25.4%
same,inhibition,[14]; [23],34.7%
same,inhibition,"[14]; measured here: combination with cisplatin, at 5 µM",6.61%
same,inhibition,[15]; at 0.5 µM,-9.22% (inactive)
same,inhibition,"[15]; measured here: with BGB IC20, at 0.5 µM",-34.1%
same,inhibition,"[15]; measured here: with BGB IC20, at 5 µM",19.8%
same,inhibition,"[15]; measured here: with cisplatin IC20, at 0.5 µM",-3.74%
same,inhibition,"[15]; measured here: with cisplatin IC20, at 5 µM",32.8%
same,inhibition,"[15]; single agent, at 5 µM",32.5%
same,inhibition,[16]; at 0.5 µM,-11.2% (inactive)
same,inhibition,"[16]; measured here: BGB combination, at 0.5 µM",-8.37%
same,inhibition,"[16]; measured here: BGB combination, at 5 µM",1.85%
same,inhibition,"[16]; measured here: cisplatin combination, at 0.5 µM",-22.5%
same,inhibition,"[16]; measured here: cisplatin combination, at 5 µM",4.56%
same,inhibition,[17]; at 0.5 µM,-5.85% (inactive)
same,inhibition,"[17]; cisplatin combination, at 0.5 µM",-3.4%
same,inhibition,"[17]; cisplatin combination, at 5 µM",-36.2%
same,inhibition,"[17]; measured here: BGB IC40 combination 0.05 uM, at 0.05 µM",-6.21%
same,inhibition,"[17]; single agent, at 5 µM",-1.11%
same,inhibition,[18]; at 0.5 µM,-18.2% (inactive)
same,inhibition,"[18]; cisplatin combo, at 5 µM",4.58%
same,inhibition,"[18]; measured here: BGB IC40 combination, at 0.05 µM",-7.26%
same,inhibition,[18]; [23],-16%
same,inhibition,"[18]; single agent, at 5 µM",-21.9%
same,inhibition,[19]; at 0.5 µM,-32.1% (inactive)
same,inhibition,[19]; [21],-8.55%
same,inhibition,[19]; [22],-44%
same,inhibition,"[19]; single agent, at 0.05 µM",6.37%
same,inhibition,"[19]; single agent, at 5 µM",27.5%

# — PubChem BioAssay
